Screening results deposited in PubChem by several laboratories.
Only some compounds are listed: those with a hit (about 2.5% of all), similar ones and a draw of the others.
LGR2 inh: inhibitors of bursicon-induced Drosophila LGR2 receptor cAMP signaling; AID 720647; inhibition, % at 9.99 µM; HEK293 LGR2, CRE-luciferase, bursicon-stimulated, 4 h; 0.35% of 380,000 active;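 active = drop in luminescence signal, shown as inhibition above about 50% in the replicate tests, limit read from the data, passing the limit was not always enough; inconclusive = probably only some replicates passing the limit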;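 note: agonist challenge used bursicon conditioned medium at about half maximal strength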
EBV LMP1 NFkB: inhibitors of Epstein-Barr LMP1-induced NF-kappaB reporter. 0.69% of 350,000 active. AID 504558. LMP1-induced NF-kappaB luciferase reporter cells, luminescence. inhibition, % at 12.5 µM; in the data active = inhibition above about 41%; inconclusive = no clear call, values can overlap the other calls
EWS-Fli block: blocks EWS/Fli oncoprotein-driven transcription; A673 NR0B1-luciferase reporter, viability-normalised; AID 651661; inhibition, % at 12.6 µM; 0.67% of 350,000 active;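 active = mean inhibition of at least 50% after viability correction, with every replicate also passing that limit; inconclusive = mean reaches 50% but only one of two replicates passes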;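 note: firefly luciferase signal divided by Alamar Blue viability fluorescence both relative to DMSO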
TROY signal inh: inhibitors of TROY-dependent NF-kB signaling. Q293 LMP1-TROYcd NF-kB luciferase reporter, 4 h. inhibition, % at 10 µM. 0.98% of 360,000 active. AID 1347056;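 active = compounds whose plate-normalised and pattern-corrected inhibition of the luciferase reporter signal at the single screening dose is 50% or more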
TWEAK-Fn14 inh: blocks TWEAK-Fn14 interaction in a reporter cell assay. inhibition, % at 10 µM. 2% of 360,000 active. TWEAK-stimulated Fn14 reporter cells, luciferase luminescence, 8 h; in the data active = inhibition above about 50%
Numbers stand for hits; - = inactive; ? = inconclusive; . = no result given; ! = not confirmed by another sample.

SMILES	LGR2 inh	EBV LMP1 NFkB	EWS-Fli block	TROY signal inh	TWEAK-Fn14 inh
CC(=O)NC1CC2CCCC(C1)N2S(=O)(=O)c1cccc(F)c1 (stereo not given)	.	-	.	-	104
N#C[C@H]1[C@H](c2ccccc2C2=CCCCC2)[C@@H](CO)N1S(=O)(=O)c1ccccc1	68	.	-	.	.
CCN(C[C@H]1N[C@@](CC)(C(=O)OC)[C@H]2C(=O)N(C)C(=O)[C@@H]12)S(=O)(=O)c1ccc(C(C)(C)C)cc1	-	-	-	-	54
Cn1cc(C(=O)c2ccc(Cl)cc2)cc1-c1nc2ccccc2n1C	.	-	.	56.8	52.2
c1ccc(-c2csc(Nc3ccccn3)n2)cc1	-	-	-	-	53
CC(C)NC(=O)N1C[C@@H]2[C@H](c3ccccc31)[C@H](CO)N2C(=O)c1cccnc1	-	.	-	.	.
CC(C)CC(=NNC(=O)c1ccncc1)c1cc(Cl)ccc1O	-	73	-	-	-
C[C@@H]1CN([C@H](C)CO)C(=O)c2cc(NC(=O)c3ccccc3)ccc2O[C@@H](C)CCCCO[C@H]1CN(C)C(=O)CCC(F)(F)F	-	.	-	.	.
Cc1ccccc1CSc1nnc([C@@H]2CCCN2)o1	-	53.5	-	-	-
C[C@H](CO)N1C[C@H](C)[C@H](CN(C)Cc2ccc(C(F)(F)F)cc2)Oc2c(NC(=O)c3nc4ccccc4s3)cccc2C1=O	-	.	-	.	.
CC1(C)CC(=O)C2=C(C1)NC1=C(C(=O)c3ccccc31)C2c1ccccc1 (stereo not given)	.	-	-	-	64
COc1ccc(-c2csc(Nc3ccccn3)n2)cc1OC	-	-	-	-	-
CC(=O)Oc1ccccc1/C=C/c1nc2ccccc2c(=O)o1	65	45	-	-	62
COc1ccc(Cl)cc1C(=O)CSc1nnnn1C1CCCC1	-	-	.	-	-
CCN(CC)C(=O)CSc1nc2ccc(NC(=O)CSc3nnc(COc4ccccc4C)n3C)cc2s1	.	-	.	-	-
O=C(NCc1ccccc1)c1cccc(COc2ccc3c(c2)CCC3)c1	-	58	.	-	-
C[C@]12c3[nH]c4ccc(Cl)cc4c3CCN1C(=O)[C@@H](CC(=O)NCC13CC4CC(CC(C4)C1)C3)C[C@@H]2C(=O)N1CCOCC1	-	-	-	-	-
Cc1c(C(=O)Nc2ccc(F)cc2)oc2ccc(S(=O)(=O)N3CCCC3)cc12	-	-	-	-	-
CC(C)=CCn1c2ccc(NC(=O)NCc3ccc(F)cc3)cc2c(=O)n1C	-	.	?	-	-
COCc1ccc(O)c2ncccc12	.	-	.	.	78.6
COc1ccc(OCC(=O)Nn2c(-c3ccc(OC)cc3)nc3ccccc3c2=O)cc1	-	-	-	-	-
CCCCSc1nc(CCC)cc(=O)[nH]1	.	-	.	-	91.7
COc1ccc(NC(=O)N(C)C[C@H]2OCCCC[C@H](C)Oc3ccc(NC(=O)Cc4ccccc4)cc3C(=O)N([C@H](C)CO)C[C@H]2C)cc1	-	.	-	.	.
COc1ccc(S(=O)(=O)Nc2ccc3c(c2)C(=O)N([C@@H](C)CO)C[C@@H](C)[C@@H](CN(C)C(=O)CCC(F)(F)F)OCCCC[C@H](C)O3)cc1	-	.	-	.	.
O=C(O)c1cccc(COc2ccc3c(c2)CCC3)c1	101	85	88	-	-
SMILES	LGR2 inh	EBV LMP1 NFkB	EWS-Fli block	TROY signal inh	TWEAK-Fn14 inh
O=C(CNC(=O)c1ccco1)N=Nc1c(O)n(CCc2ccccc2)c2ccccc12	-	-	56	-	-
CCC(=O)N1C[C@@H](C)[C@H](OC)CN(C)C(=O)c2cc(NC(=O)COC)ccc2OC[C@H]1C	-	.	-	.	.
CCc1ccc(OCC(=O)NC(NC(=S)Nc2ccc(Cl)cc2)C(Cl)(Cl)Cl)cc1 (stereo not given)	-	-	-	-	72
CCOc1ccc(NC2CCN(C(C)=O)CC2)cc1	.	42	-	-	-
Cc1cccc(OCc2cc(-c3ccccc3)no2)c1C	-	-	-	-	-
O=C(C[C@H]1C=C[C@H](NC(=O)C2CCOCC2)[C@H](CO)O1)NCC1CC1	-	.	-	.	.
COc1ccc(-n2nc3cc(C)c(NC(C)=O)cc3n2)cc1	-	-	50.6	56.6	75.2
COC(=O)c1cc(NC2c3ccccc3C(=O)N2CCN2CCOCC2)cc(C(=O)OC)c1 (stereo not given)	-	-	-	-	-
CO[C@@H]1CN(C)C(=O)c2ccc(NC(=O)c3nc4ccccc4s3)cc2OC[C@@H](C)N(Cc2ccncc2)C[C@H]1C	-	.	-	.	.
CCN(CC)S(=O)(=O)c1ccc(/C=C/C(=O)Nc2ccc(F)c(F)c2F)cc1	-	-	.	-	-
COc1ccc(/C=C2/CCCC(CN(C)C)C2=O)cc1 (stereo not given)	-	-	-	-	-
C/C(=N\Nc1nc2ccccc2s1)c1cccs1	-	-	-	-	68
O=C(C1CCCC1)N1[C@@H](CO)[C@@H](c2ccccc2)C12CN(CCC(F)(F)F)C2	-	.	-	.	.
CCCCCCCCCCCCCCCC[n+]1cccc(C(=O)N(CC)CC)c1	-	-	-	57!	-
COc1cc(/C=N/Nc2snc(SC)c2C#N)cc(OC)c1OC	.	-	.	.	91.6
CCC(=O)Nc1ccc2c(c1)OC[C@@H](C)N(C(=O)Cc1ccccn1)C[C@@H](C)[C@H](OC)CN(C)C2=O	-	.	-	.	.
COc1ccc(S(=O)(=O)N2CCCCC2)cc1NC(=O)CNc1ccccc1N1CCCC1=O	-	-	-	-	-
O=C(CN1C(=O)C(c2ccccc2)Oc2cccnc21)NCc1ccccc1F (stereo not given)	-	57	-	-	-
O=C(c1c[nH]c2ccccc12)C(Cl)c1ccccc1 (stereo not given)	-	-	-	-	78.7
CCn1c(C)nc2cc(C(=O)NNC(=O)c3ccc(Cl)nc3)ccc21	-	-	-	-	-
C[C@H](CO)N1C[C@H](C)[C@@H](CN(C)C(=O)CCCN(C)C)OCCCC[C@H](C)Oc2ccc(NC(=O)c3ccccc3)cc2C1=O	-	.	-	.	.
C=CCN(CC=C)c1ncnc2[nH]ncc12	-	-	-	-	67
COc1ccc(C)cc1N=Nc1ccc(O)c2ncccc12	-	86	-	-	-
CCCNC(=O)C[C@H]1CC[C@@H]2[C@H](COC[C@@H](O)CN2C(=O)c2cccnc2)O1	-	.	-	.	.
O=C(Nc1ccc(S(=O)(=O)NC2=NCCCCC2)cc1)c1ccc([N+](=O)[O-])s1	-	-	59	-	-
SMILES	LGR2 inh	EBV LMP1 NFkB	EWS-Fli block	TROY signal inh	TWEAK-Fn14 inh
Cc1ccc(-c2cnc3c(Cl)c(C)nn3c2)cc1	57	-	53	-	75
C[C@@H]1CN([C@H](C)CO)C(=O)c2cc(NC(=O)Cc3ccccc3)ccc2O[C@@H](C)CCCCO[C@H]1CN(C)Cc1ccc(C(F)(F)F)cc1	-	.	-	.	.
Oc1ccc(C[C@H]2CNC(=S)N2CC2CCCN2C[C@H](Cc2ccccc2)N2C[C@H](Cc3ccc(O)cc3)N(CCc3ccccc3)C2=S)cc1 (stereo not given in full)	-	-	-	-	58.1
CC(O)CC(=O)OC[C@]12CC[C@H]3[C@@](C)(CC[C@H]4C(C)(C)CCC[C@]34C)[C@@H]1CC(C1=CC(=O)OC1O)O2 (stereo not given in full)	.	.	59	89	106
O=C(N/N=C1/C(=O)c2cccc3cccc1c23)c1ccc(Cl)cc1	.	-	.	-	106.0
N#Cc1ccccc1COc1ccc(/C=C/C(=O)O)cc1	-	-	57.7	-	74.3
Nc1c(S(=O)(=O)c2cccs2)c2nc3ccccc3nc2n1Cc1cccs1	.	-	.	70	-
O=C(O)[C@@H]1[C@@H](CO)[C@@H]2Cn3c(ccc(-c4cccc(F)c4)c3=O)[C@@H]2N1C(=O)c1ccccn1	-	.	-	.	.
CC1(C)CC(=O)C2=C(C1)Oc1nc3ccccc3cc1C2C(C#N)C#N (stereo not given)	.	-	.	-	69
